Reference: ChEMBL document CHEMBL1157539, “Thousands of chemical starting points for antimalarial lead identification” (Nature, 2010)

Legend:
Format in all cases: functional
Plasmodium falciparum [1] = assay: GSK_TCMDC: Inhibition of Plasmodium falciparum 3D7 in whole red blood cells, using parasite LDH activity as an index of growth. Test compounds present at 2uM
Plasmodium falciparum [2] = assay: GSK_TCMDC: Inhibition of Plasmodium falciparum Dd2 in whole red blood cells, using parasite LDH activity as an index of growth. Test compounds present at 2uM
HepG2 = assay: GSK_TCMDC: Percent inhibition of human HepG2 cell line. Test compounds present at 10uM.

SMILES | Inhibition (Plasmodium falciparum [1]) [%] | Inhibition (Plasmodium falciparum [2]) [%] | Inhibition (HepG2) [%]
Cl.O=c1cc(NCCCNCc2cc3c(Cl)cccc3s2)[nH]c2ccccc12 | 100 | 57 | 6
COC(=O)c1cccc(CNCc2ccc(-c3ccc(-c4nc5cc(C(F)(F)F)ccc5[nH]4)cc3)cc2)c1.O=C(O)C(F)(F)F | 100 | 98 | 22
O=C(Cc1c[nH]cn1)Nc1cccc(-c2cccc(-c3nc4cc(C(F)(F)F)ccc4[nH]3)c2)c1 | 100 | 100 | 35
COc1ccc(-n2nc(C)c3c2NC(=O)CC3c2ccccc2OCc2ccccc2F)cc1 (stereo not given) | 93 | 70 | 38
Br.CC1(C)N=C(N)N=C(N)N1OCCCOc1cccc(C(=O)O)c1 | 94 | 96 | 73
COc1cc2nc(NCCc3ccccc3)nc(NCc3nccs3)c2cc1OC | 99 | 93 | 1
CC1(C)Cc2c(oc3ncn(CCn4cnc5oc6c(c5c4=N)CC(C)(C)SC6)c(=N)c23)CS1 | 98 | 93 | 0
Cc1cccc2nc(-c3ccc(-c4ccc(CN5CCC(N)C5)cc4)s3)[nH]c12.O=C(O)C(F)(F)F (stereo not given) | 100 | 98 | 21
Cc1cccc2nc(-c3cccc(-c4cccc(NC(=O)Nc5ccccc5)c4)c3)[nH]c12 | 100 | 64 | 8
c1ccc(C23NC(=Nc4nc5ccccc5[nH]4)NC2(c2ccccc2)NC(=Nc2nc4ccccc4[nH]2)N3)cc1 (stereo not given) | 97 | 89 | 2
Cc1cc(N(C)C)nc(Nc2ccc(NC(=O)c3ccccc3Cl)cc2)n1 | 88 | 31 | 3
O=C(NCC1CCCCC1)c1cc(=O)c2ccccc2o1 | 98 | 77 | 0
COc1ccc2nccc(N3CCC(CCNCc4ccc5c(n4)NC(=O)CS5)CC3)c2c1.Cl | 100 | 86 | 55
NC(=O)c1ccsc1NC(=O)CNC(c1ccccc1)c1ccc(Cl)cc1 (stereo not given) | 83 | 89 | 25
CCC[C@@H]([C@@H](CC(C)C)C(=O)N[C@H](C(=O)Nc1nccs1)C(C)(C)SCCNC(=O)OCC)N(O)C=O | 95 | 97 | 0
CCOc1cc(C)ccc1C1CCN(CCCCNC(=O)c2cccc(-c3ccc(C(F)(F)F)cc3)c2)CC1 | 99 | 55 | 39
COc1ccc2nccc(N3CCCN(CCNS(=O)(=O)c4ccc5c(c4)NC(=O)CS5)CC3)c2n1.Cl | 97 | 15 | 0
COc1ccc(CNCc2cccc(-c3cccc(-c4nc5ccccc5[nH]4)c3)c2)cc1.O=C(O)C(F)(F)F | 100 | 50 | 24
Cc1ccc2sc(N(CCCn3ccnc3)C(=O)c3ccco3)nc2c1C.Cl | 93 | 98 | 9
CC12CCC(C(=O)N(CC(O)Cn3c4ccc(Cl)cc4c4cc(Cl)ccc43)C1=O)C2(C)C (stereo not given) | 100 | 99 | 0

SMILES | Inhibition (Plasmodium falciparum [1]) [%] | Inhibition (Plasmodium falciparum [2]) [%] | Inhibition (HepG2) [%]
CC(C)(C)NC(=O)c1ccc(Oc2ccc(OC(F)(F)F)cc2)c(NC(=O)C(C)(C)C)c1 | 89 | 2 | 0
Cc1nc(-c2nc(NCCc3ccncc3)ncc2-c2ccsc2)sc1C | 92 | 87 | 10
COCCN1CCC(N(Cc2ccc(-c3ccc(C(F)(F)F)cc3)cc2)C(=O)Cn2c(CCc3cccc(F)c3F)cc(=O)c3c2CCC3)CC1.O=C(O)C(O)C(O)C(=O)O | 85 | 48 | 31
CCCCCCN1CCC(NCc2cccc(-n3ccnc3)c2)CC1.O=C(O)C(F)(F)F | 100 | 100 | 3
O=C(c1cc(-c2ccccc2O)on1)N1CCN(C(c2ccccc2)c2ccccc2)CC1 | 97 | 88 | 12
CC(Cc1ccc(COc2ccc(CC(CO)NCCc3cccc(Cl)c3)cc2)cc1)NCCc1cccc(Cl)c1.Cl (stereo not given) | 100 | 86 | 99
COc1ccc(CN2CCN(CCCCNC(=O)c3ccc(NC(=O)c4ccc(Cl)cc4)cc3)CC2)c(OC)c1 | 94 | 0 | 25
COc1ccc(CCNc2nc(NCc3ccccc3)c3cc(OC)c(OC)cc3n2)cc1OC | 100 | 91 | 46
COc1cccc(CNC(=O)[C@H]2CNCCN2C(=O)CCCc2ccccc2)c1.O=C(O)C(F)(F)F | 91 | 95 | 56
CC(=O)Nc1nc(C(=O)Nc2cccc(-c3ccc(-c4nc5ccccc5[nH]4)cc3)c2)cs1 | 100 | 60 | 88
COc1cc(Br)c(S(=O)(=O)n2cc(CN3CCC(N)CC3)c3cc(Cl)ccc32)cc1OC.O=C(O)C(F)(F)F | 99 | 32 | 27
COc1cc(CC2c3cc(O)c(Cl)cc3CCN2C)c(OC)cc1C.Cl (stereo not given) | 99 | 88 | 10
Cc1cnc(Nc2cccnc2)nc1Nc1ccccc1C(=O)NC(C)C | 85 | 26 | 9
Cc1cc(C)c(-c2n[nH]c3c2C(c2cccc(Cl)c2)N(Cc2ccco2)C3=O)c(O)c1 (stereo not given) | 96 | 89 | 0
Cc1cccc(CN2CCC(C(=O)Nc3ccc(-c4nc5ccccc5[nH]4)cc3)CC2)n1 | 96 | 3 | 0
NS(=O)(=O)Cc1cccc(-c2ccnc3ccc(-c4cccc(S(N)(=O)=O)c4)cc23)c1 | 98 | 42 | 39
O=C(c1ccc(O)c(-c2cc(Cl)cc(Cl)c2)c1)N(CCO)CCO | 94 | 62 | 1
COc1cccc([C@@H](CC(=O)Nc2cc(C(F)(F)F)ccc2OC)Nc2ccc(C#N)c3ccccc23)c1 | 96 | 53 | 19
CC(C)(C)SC1SC(SC(C)(C)C)C(OC(=O)c2ccccc2)C(OC(=O)c2ccccc2)C1OC(=O)c1ccccc1 (stereo not given) | 95 | 45 | 0
Cc1ccc(Cn2c(N3CCC(C(=O)NCc4cccs4)CC3)nc3ccccc32)cc1 | 99 | 71 | 0

SMILES | Inhibition (Plasmodium falciparum [1]) [%] | Inhibition (Plasmodium falciparum [2]) [%] | Inhibition (HepG2) [%]
CN(C)CCCOc1ccc(-c2nc(-c3ccc4c(c3)CCC4=NO)c(-c3ccncc3)[nH]2)cc1.Cl | 96 | 63 | 68
O=C(O)C(F)(F)F.O=C1OC2(CN1CC1CCN(Cc3ccc(-n4ccnc4)cc3)C1)c1ccccc1-c1ccccc12 (stereo not given) | 96 | 0 | 25
Cc1cc(F)ccc1Nc1nc(N(C)c2ccccc2)c2cccc(OCCO)c2n1 | 95 | 94 | 34
O=C(Cn1c(CCc2cccc(F)c2F)cc(=O)c2ccccc21)N(Cc1ccc(-c2ccc(C(F)(F)F)cc2)cc1)C1CCN(CCO)CC1.O=C(O)C(O)C(O)C(=O)O | 91 | 84 | 82
COc1ccc(CN2CCCN(Cc3cccc(NC(=O)c4cc5ccccc5s4)c3)CC2)cc1.O=C(O)C(F)(F)F | 94 | 32 | 32
CC1(C)CNCc2cc(NC(=O)/C=C/c3ccc(Cl)cc3)ccc21.Cl | 82 | 26 | 23
Cc1ccc(NC(=O)Nc2ccc(S(=O)(=O)c3ccc(NC(=O)Nc4ccc(C)c(Cl)c4)cc3)cc2)cc1Cl | 99 | 42 | 49
CCCc1cc(Cc2cnc(N)nc2N)cc2c1OC(C)C2C.Cl (stereo not given) | 98 | 0 | 32
Cn1nccc1C(=O)NCCNCc1ccc(-c2cccc(-c3nc4ccccc4[nH]3)c2)cc1.O=C(O)C(F)(F)F | 100 | 87 | 35
CCc1cc(Br)c2c(c1)C(NCCCNc1cc(=O)c3ccccc3[nH]1)CCN2 (stereo not given) | 94 | 20 | 13
COc1ccc(NC(=O)[C@H](Cc2ccccc2)Nc2cc(C)nc(NCC3CCCCC3)n2)cc1.O=C(O)C(F)(F)F | 100 | 83 | 9
COc1ccc2nccc([C@@H](O)CN3CCC(NCc4nc5ccccc5[nH]4)CC3)c2c1.O=C(O)C(=O)O | 92 | 2 | 41
O=C(Nc1cccc(-c2nn3ncccc3c2-c2ccnc(Nc3cccc(C(F)(F)F)c3)n2)c1)c1c(F)cccc1F | 97 | 68 | 49
Cc1c(-c2ccc3c(c2)C(NCCCN2CCCCC2)CC3)cnc(N)c1C.Cl (stereo not given) | 97 | 3 | 4
Cc1cc(Nc2nc(Nc3cccc(Cl)c3)nc3ccccc23)n[nH]1 | 100 | 95 | 9
Br.Oc1ccc(CCNCCCCCCNCCc2ccc(Cl)cc2)c(Cl)c1O | 100 | 30 | 23
CN1CCN(CCCN(Cc2ccc(-c3cccc(CNCc4ccc5c(c4)OCO5)c3)cc2)C(=O)NCCc2ccccc2)CC1.O=C(O)C(F)(F)F | 98 | 85 | 36
O=C(O)C(F)(F)F.c1ccc(-c2ccc(CNCc3ccc(-c4cccc(-c5nc6ccccc6[nH]5)c4)cc3)s2)nc1 | 98 | 80 | 48
COc1ccc2nccc([C@@H](O)CN3CCC(NCc4cc5cc(Cl)ccc5[nH]4)CC3)c2c1.O=C(O)C(=O)O | 99 | 64 | 27
FC(F)(F)c1ccc2[nH]c(-c3ccc(-c4ccc(CNCc5ccccc5)cc4)cc3)nc2c1.O=C(O)C(F)(F)F | 100 | 96 | 22
